High-throughput results as filed in PubChem.
mHTT CaM bind: mHTT-calmodulin interaction abrogation. P42858. AlphaScreen His-mHTT/GST-CaM binding, luminescence. inhibition, % at 15 µM. 3.6% of 190,000 active. AID 1671202
Pf apPOL inh: Pf-apPOL DNA polymerase inhibition; Recombinant Pf-apPOL, molecular beacon fluorescence, 1.5 h; inhibition, % at 10 µM; 0.25% of 210,000 active; AID 1794808
Hits are given with their value; – = inactive; · = no result given; ! = repeats disagree. The list is not random: actives were taken first. Their share in the collection is about 3.5%. No stated cut-off is given here; in the data, active means inhibition above about 50%; inactive means the rest.

SMILES	mHTT CaM bind	Pf apPOL inh
Cc1sc(NC(=O)C2CCCCC2C(=O)O)nc1-c1ccccc1 (centres undefined)	–	–
O=C(CSc1nc2[nH]ncc2c(=O)n1-c1ccccc1)Nc1ccc2c(c1)OCCO2	–	–
O=C(Nc1cccc(NC(=O)c2cc3ccccc3o2)c1)c1ccccc1	–	70
CCc1cc(C2CCCN2C(=O)c2c(F)cccc2Cl)on1 (centres undefined)	–	–
CC1CCC2(CC1)N=C(c1ccccc1)C(=O)N2CC(=O)Nc1ccc(F)c(F)c1 (centres undefined)	76	–
N#Cc1ccc(Cl)cc1NC(=O)C(=O)NCC1(c2ccccc2)CCOCC1	–	–
Cc1ccc(NC(=O)CCN2C(=O)c3ccncc3C2=O)cc1F	–	–
COc1ccccc1N=Cc1c(C)[nH]n(-c2ccccc2)c1=O	–	–
O=C(Cc1csc(NC(=O)c2ncccn2)n1)NCc1ccccc1Cl	98	–
c1csc(C2=NN3C(C2)c2ccccc2OC32CCCC2)c1 (centres undefined)	56.0	–
O=C(c1ccccc1)N1CCC(n2nc(-c3ccsc3)ccc2=O)CC1	99	–
COC(=O)c1ccc(NC(=O)Cc2csc(NC(=O)c3ncccn3)n2)cc1	98	–
Cc1ccc(F)cc1S(=O)(=O)NCCC1CCN(C(=O)c2ccccc2)CC1	54	–
Fc1ccc(C2Nc3cccc4cccc(c34)N2)cc1	52	·
CCC(=O)Nc1ccc(NC(=O)c2ccc(C)c(Cl)c2)cc1	–	–
Cc1ccc(NC(=O)c2nc(C(C)C)oc2C)cc1F	–	–
CCOc1ccccc1C1C(C#N)=C(N)Oc2cc(N(C)C)ccc21 (centres undefined)	61	–
CCc1ccc(NC(=O)N2CCCC(c3cccc(C(=O)NCCOC)c3)C2)cc1 (centres undefined)	–	–
CC(=O)N1CCc2sc(S(=O)(=O)Nc3cc(C)ccc3Cl)cc2C1	–	–
COc1ccc(NC(=O)C[N+]23CC[N+](CC(=O)Nc4ccc(OC)cc4)(CC2)CC3)cc1	–	–
CC(C)(C)Oc1ccc(C(=O)N(Cc2ccc(F)cc2)C2CCOC(C)(C)C2)cc1 (centres undefined)	56	–
O=C(c1ccco1)N1CCCC(c2ccnc(-c3ccccc3)n2)C1 (centres undefined)	61	–
O=C(NC(Nc1ccccc1)C(Cl)(Cl)Cl)c1ccc([N+](=O)[O-])cc1 (centres undefined)	–	–
O=C(Nc1nnc(C2CC(=O)N(c3ccccc3)C2)o1)c1ccccc1F (centres undefined)	–	–
O=C(c1n[nH]c2c1CCCCCC2)N1CCc2c(nc3cc(-c4ccccc4)[nH]n3c2=O)C1	–	–
SMILES	mHTT CaM bind	Pf apPOL inh
O=C(NCCC1=CCCCC1)c1ccc(N2CCC3(CC2)OCCO3)c([N+](=O)[O-])c1	–	–
Cc1cc(F)ccc1NC(=O)C1(C)Oc2cccnc2N(C)C1=O (centres undefined)	–	–
CCCc1cc(C2CCCN2C(=O)NCc2cccc(OC)c2)no1 (centres undefined)	–	–
CCc1ccc(N2N=C(C)/C(=C\c3ccc(N(C)C)cc3)C2=O)cc1	70.0	–
O=C1C(N2CCCC2)=C(N2CCN(S(=O)(=O)c3ccccc3)CC2)C(=O)c2ccccc21	80	–
FC(F)(F)c1ccc(-c2nnc(C3CC3)o2)cc1	·	–
O=C1/C(=C/c2ccco2)CC2CC1C/C(=C\c1ccco1)C2=O	–	–
Cc1cccc(C(=O)N2CCC(=O)N([C@H](COCc3ccccc3)Cc3ccccc3)CC2)c1	65!	–
COc1ccccc1CNS(=O)(=O)c1ccc(OC)c(OC)c1	–	–
Cc1ccnc(N=Cc2nc(-c3ccc(Cl)cc3)oc2O)c1	–	–
O=C(c1cnn2cc(Br)cnc12)N1CCCC1c1ccc(F)cc1 (centres undefined)	–	–
O=C(NCc1cccc(Cl)c1)C1CCCN(c2cn[nH]c(=O)c2)C1 (centres undefined)	–	–
Cc1cccc(-n2c(SCc3ccc(Cl)cc3)nc3[nH]ncc3c2=O)c1	79	–
CN(CCCNC(=O)c1csc(-c2ccncc2)n1)c1ccccc1	–	–
COc1ccc(N(C)C(=O)c2nc(C)n(C3CCN(S(C)(=O)=O)CC3)c2C)cc1	86	–
O=C1Nc2ccccc2C1=Nc1ccc(Nc2ccccc2)cc1	100.0	–
COc1cc(N)ccc1Cc1ccc(N)cc1OC	–	–
COc1ccc(CNC2CCN(c3ccc(C(=O)Nc4ccccc4)cn3)C2)cc1 (centres undefined)	–	–
CN1CCN(C(=O)CSc2nc3c(c(C(F)(F)F)c2C#N)CCC3)CC1	62	·
O=C1S/C(=C\c2ccc(F)cc2)C(=O)N1CNc1cccc(Cl)c1	–	–
COc1cccc(NC(=O)N2CCCC(C)(C(=O)NCc3ccccc3C)C2)c1 (centres undefined)	–	–
COc1cccc(NC(=O)N2CCC(c3nc4ccncc4n3C(C)C)C2)c1 (centres undefined)	–	–
COc1ccc(/C=C2\C=C(c3ccccc3)N(c3ccc(F)cc3)C2=O)cc1	53	–
Cc1nc(NCCNC(=O)c2ccc(F)cc2Cl)cc(N2CCOCC2)n1	–	–
COc1ccccc1NC(=O)Nc1nnc(CSCc2ccccc2)s1	–	–
SMILES	mHTT CaM bind	Pf apPOL inh
Cc1ccnc(NC(c2ccc([N+](=O)[O-])cc2)c2ccc3cccnc3c2O)c1 (centres undefined)	99.8	–
O=C(NCC(O)c1cccs1)C(=O)Nc1ccc(C(F)(F)F)cc1 (centres undefined)	–	–
COc1ccccc1C(=O)Oc1cc(C)[nH]c(=O)c1[N+](=O)[O-]	–	–
N#CC1=C(N)OC2=C(C(=O)CCC2)C1c1ccccc1 (centres undefined)	–	–
CCCc1cc(C2CCCN2C(=O)c2c(OC)cccc2OC)no1 (centres undefined)	–	–
CCOc1cc(C2Nc3ccccc3NC3=C2C(=O)CC(c2cccs2)C3)cc(Cl)c1O (centres undefined)	–	–
CCN(CC)Cc1c(O)ccc2c1OC(=Cc1ccco1)C2=O	–	–
COc1ccc(C2C3=C(CC(C)(C)CC3=O)OC3=C2C(=O)CC(C)(C)C3)cc1OC	–	–
COc1ccc(-n2nc3c(c2NC(=O)/C=C/c2ccc(OC)c(OC)c2)CSC3)cc1	–	78.3
Cc1ccc(C)c(NCC(O)Cn2c(C)c(C)c3ccccc32)c1 (centres undefined)	95.0	–
COCCCNC(=O)N1CCCCCC1c1ccc(C)cc1 (centres undefined)	–	–
Cc1ccc(O)c(N=Cc2cccc([N+](=O)[O-])c2O)c1	–	–
Cc1cccc(NC(=O)CN2C(=O)C(c3ccc(F)cc3)=NC23CCCCCC3)c1	–	–
Cc1ccc(C)c(NC(=O)CN2CCc3ccccc3C2C(=O)N2CCC(C)CC2)c1 (centres undefined)	–	–
C=CCSc1nnc2c(n1)OC(c1ccc(OC)cc1)N(C(C)=O)c1ccccc1-2 (centres undefined)	–	–
COc1ccc(Cl)cc1NC(=O)c1cc(C(C)C)n2nccc2n1	–	–
Cn1c(=O)c2c(nc(N3CCOCC3)n2CCNC2=NCCCCC2)n(C)c1=O	–	–
COc1cc(C2C3=C(Nc4c2c(=O)[nH]c(=O)n4C)c2ccccc2C3=O)ccc1O (centres undefined)	–	–
Cc1cc(C(=O)NCC(C)(O)C2CC2)c(C)o1 (centres undefined)	–	–
O=C(Cc1cccs1)Nc1cnc(-c2ccccc2)nc1	51	–
O=C(CCS(=O)(=O)c1ccc(Br)cc1)N1CC=C(c2ccccc2)CC1	–	–
COc1ccc(C=C2Oc3cc(OC(=O)C(C)C)ccc3C2=O)cc1OC	62.4	–
CCC(=O)Nc1ccc(N2CCN(c3ccccc3)C2=O)nc1	–	–
CCOc1ccc(-n2nc(C(=O)N3CCCC(C)C3)c3ccccc3c2=O)cc1 (centres undefined)	–	–
